Hits are enriched below; roughly 9.4% of the tested compounds scored in any of these assays.
ELG1 genotox: inducers of genotoxicity in HEK293T ELG1-luciferase cells; HEK293T ELG1-luciferase reporter, luminescence, 16 h; Potency, µM (doses to about 46 µM), for inactives: top-dose activity change, positive = activation, usual class: activators; 1.3% of 330,000 active; also: % of control where 0% means no effect; nearly all actives have a fitted effect of over 60% in size
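Cells (2,000/well) expressing the ELG1-luciferase fusion are dosed by pin tool and kept 16 hr at 37 °C, 5% CO2. Signal comes from ONE-Glo luciferase reagent after 30 min at room temperature.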
Rab9 prom act: Rab9 promoter activation; Huh7 Rab9 promoter-luciferase reporter, luminescence, 24 h; Potency, µM (doses to about 9.22 µM), without a hit: at the top dose activation, negative = inhibition, usual class: activators; 2.8% of 320,000 active; AID 485297; also: % of control where 0% means no effect; nearly all actives have a fitted effect of over 60% in size
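Rab9 promoter-driven luciferase in stably transfected Huh7 cells; 1500 cells/well rested 2 h, exposed to compound in DMSO for 24 h at 37 °C, 5% CO2. Luminescence read 10 min after adding luciferase reagent at ambient temperature.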
SMN2 splice up: SMN2 splice variant enhancement; HEK293 SMN2-luciferase splicing reporter, luminescence, 30-36 h; 2.8% of 210,000 active; Potency, µM (highest dose often 46.1 µM), for the others: at the highest dose activity change, positive = activation, actives largely listed as activators; also: % of control where 0% means no effect; nearly all actives have a fitted effect of over 55% in size
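HEK293 cells carry an SMN2 […]–luciferase reporter in which exon 7 inclusion puts luciferase in frame. Cells were plated 10-12 h before compound addition, then incubated 30-36 h at 37C. ONE-Glo luminescence was read; sodium butyrate at 4.5 mM final served as control.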
ELG1 DNA repair: blocks ELG1-dependent DNA repair in HEK293T cells | Potency, µM (top dose mostly 46.1 µM), for the others: at the top dose activity change, negative = inhibition, actives largely listed as inhibitors | 2.3% of 330,000 active | HEK293T ELG1-luciferase reporter, luminescence, 16 h; DNA damage induced by 5-fluorouridine; also: % is scaled to controls: 0 for no effect and ±100 for the full control effect; nearly all actives have a fitted effect of over 55% in size
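Quantitative HTS, concentration-response format. 2,000 cells/well co-treated with 5-fluorouridine and compound, 16 hr in 5% CO2 at 37 °C; ONE-Glo luminescence read after 30 min.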
NPC1 prom act: activators of NPC1 promoter | 2.4% of 320,000 active | Huh7 NPC1 promoter luciferase reporter, 24 h | AID 485313 | Potency, µM (highest dose often 9.22 µM), inactives show at the top dose activation, usual class: activators; also: % of control where 0% means no effect; nearly all actives have a fitted effect of over 60% in size
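In 1536-well qHTS, Huh7 cells harboring an NPC1 promoter–luciferase construct received compound for 24 h; activation was quantified by luminescence following luciferase reagent addition.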
FLuc counter: inhibits or activates purified firefly luciferase, miR-21 counter-screen | purified FLuc, Km substrates, luminescence inhibition | Potency, µM (top dose mostly 57.5 µM), for the others: top-dose activity change, negative = inhibition, actives largely listed as inhibitors | 6.9% of 360,000 active;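 also: plate controls were vehicle for no effect and reference inhibitor for full effect; nearly all actives have a fitted effect of over 55% in size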
Target sequence (P08659 whole entry, looked up): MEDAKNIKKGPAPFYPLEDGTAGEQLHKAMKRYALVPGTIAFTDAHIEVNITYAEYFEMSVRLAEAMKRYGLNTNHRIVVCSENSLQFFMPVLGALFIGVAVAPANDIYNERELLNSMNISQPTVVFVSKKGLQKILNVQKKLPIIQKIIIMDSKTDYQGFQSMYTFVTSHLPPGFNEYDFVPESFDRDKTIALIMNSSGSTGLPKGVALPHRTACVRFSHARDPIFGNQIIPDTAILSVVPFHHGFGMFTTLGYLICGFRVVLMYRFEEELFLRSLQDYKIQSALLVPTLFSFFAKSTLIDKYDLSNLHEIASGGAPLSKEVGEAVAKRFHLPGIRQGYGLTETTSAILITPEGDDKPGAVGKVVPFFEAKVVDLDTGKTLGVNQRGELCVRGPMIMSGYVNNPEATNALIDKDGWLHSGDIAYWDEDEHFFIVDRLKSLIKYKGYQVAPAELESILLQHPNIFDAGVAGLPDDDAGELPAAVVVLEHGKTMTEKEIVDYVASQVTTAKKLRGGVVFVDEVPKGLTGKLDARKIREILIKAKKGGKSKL
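Purified P. pyralis luciferase, 10 nM final, with Km-level 10 uM D-luciferin and 10 uM ATP in 50 mM Tris acetate pH 7.5, 10 mM Mg acetate, 0.01% Tween-20, 0.05% BSA; 6-point qHTS titration about 60 µM downward; luminescence read.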
Active calls of the source: *; ? = inconclusive; nt = no result given; ! = not active in a repeat; [ ] = dose if it differs, or a comment. Calls follow the shape of the dose curve; as a rule, active = well fitted curve in the direction sought with a large enough effect; inconclusive = small, poorly fitted or top-dose-only effect, or another doubt; inactive = no such curve, though single readings can be large; an effect the other way counts as inactive or inconclusive. Potency is read from the fitted curve at half-maximal effect.

SMILES | ELG1 genotox | Rab9 prom act | SMN2 splice up | ELG1 DNA repair | NPC1 prom act | FLuc counter
Cc1ccc(NC(=O)c2nc[nH]c2C(=O)NCCCCCCNC(=O)c2[nH]cnc2C(=O)Nc2ccc(C)cc2)cc1 | -6% | nt | nt | ? | nt | nt
CCc1oc2ccccc2c1C(=O)c1cc(Br)c(O)c(Br)c1 | 0% | -5% | -9% | -7% | -1% | 15µM*!
COc1ccccc1NC(=O)c1cc2ccc(O)cc2o/c1=N\O | 3% | -2% | 10% | -9% | 1% | 5.4µM*
COc1ccc(Cl)c2sc(N3CCN(C(C)=O)CC3)nc12 | 0% | -1% | nt | -12% | 12% | 2%
CCCCCCCCC#CCC#CCC#CCCCC(=O)O | nt | nt | 10% | nt | nt | nt
CCN1CCN(c2oc(-c3ccc(COc4ccc(C)cc4)o3)nc2C#N)CC1 | nt | nt | nt | nt | nt | -4%
Oc1cccc2ccc(/C=C/c3cccs3)nc12 | 2.2µM* | 2.8µM* | 25% | ? | ? | 2.1µM*
CC(C)c1ccc(OC(=O)c2cc(-c3ccc4c(c3)OCCO4)on2)cc1 | nt | nt | nt | nt | nt | -19%
Cc1ccc(/C(N)=N/OC(=O)Oc2ccccc2)cc1 | 2% | 1% | -5% | 25% | -1% | ?
COc1ccc(C(=O)N/N=C/c2ccc(OC)c(CN3CCN(c4ccc(F)cc4)CC3)c2)cc1 | -10% | 2% | -10% | 21µM* | -4% | -1%
CC1CCN(C(=O)C2CCN(C(=O)c3cc4sccc4n3Cc3ccc(F)cc3)CC2)CC1 | -23% | -6% | -47% | 16µM* | 1% | 5%
O=S(=O)(c1ccc(Br)cc1)c1nc(-c2cccs2)oc1SCc1ccc(F)cc1 | nt | nt | -3% | nt | nt | 4%
CCC(CC)C(=O)Nc1ccc2nc(SCC(=O)N3CCOCC3)sc2c1 | nt | nt | nt | nt | nt | -10%
COc1ccccc1N1CCN(/N=C/C(Cl)=C/c2ccccc2)CC1 | 10% | 3.2µM* | nt | ? | 2.5µM* | 5.4µM*
COc1ccc(NC(=O)c2cc3ccccc3o2)c(OC)c1 | nt | nt | nt | nt | nt | 5.4µM*
C=CC[C@H](CC(=O)NCCO)C(=O)NC[C@@H](OC(=O)[C@@H](CC=C)Cc1ccc(F)cc1)c1ccccc1 | -5% | nt | nt | -9% | nt | nt
CC(C)C(=O)N1CCN(c2ccc(NC(=O)c3cccs3)cc2)CC1 | 1% | -2% | 16% | ? | -3% | -10%
COc1ccc(-c2nc(C)c(CCNC(=O)c3ccco3)s2)cc1 | nt | nt | nt | nt | nt | 27µM*
CCN(CCCNC(=O)CSc1cc(=O)n(CC)c2ccccc12)c1cccc(C)c1 | nt | nt | -28% | nt | nt | -16%
C[C@H](CO)N1C[C@H](C)[C@@H](CN(C)S(C)(=O)=O)Oc2ccc(NS(=O)(=O)c3ccccc3)cc2C1=O | 4% | nt | nt | -2% | nt | nt
COc1cc(C2SCCCCCCCCCCSC(c3ccc(O)c(OC)c3)SCCCCCCCCCCS2)ccc1O (configuration not stated) | nt | nt | -4%[9.22 µM] | nt | nt | nt
C[N+](C)(N)Cc1nc(-c2ccc(Cl)cc2)no1 | nt | nt | 19%[9.22 µM] | nt | nt | nt
CCOC(=O)/C(=N/Nc1ccc(C)cc1)S(=O)(=O)c1ccc(Cl)cc1 | ? | ? | 3% | ? | ? | 17µM*
O=C(N/N=C/c1cccnc1)c1ccccc1Br | 2% | -2% | nt | 2% | 3% | -10%
O=C1/C(=C/c2cccnc2)Cc2ccc(Cl)cc21 | -2% | 5% | nt | 2% | 6% | 12µM*
Cc1cc(C)n(C(N)=NC(=O)c2ccc([N+](=O)[O-])cc2)n1 | ? | 2.5µM* | nt | ? | 2.8µM* | ?

Compound activity: PubChem, National Center for Advancing Translational Sciences (NCATS)
